Screens (PubChem BioAssay)
This is a sample that favours compounds with a hit; in the whole collection about 3.1% have one here.
S16 F2sN tox = Cell viability qHTS assay in S16 Pmp22-F2sN cells | Potency, µM (doses to about 57.5 µM), most hits filed as cytotoxic | AID 1508642, 2021 | 43,000 compounds, 0.48% hits | S16 Pmp22-F2sN Schwann cells viability, CellTiter-Glo, 24 h; also: nearly all actives have a fitted effect of over 65% in size
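CellTiter-Glo counter-screen, qHTS, 1536-well. Cells: S16(c9) Pmp22-F2sN, 500-1,000/well in DMEM + 10% FBS. Cpd 23 nL pin transfer, 24 h, 37C/5% CO2. Read: luminescence, CCD imager.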
OvCa metastasis = Primary qHTS assay for Inhibitors of ovarian cancer metastasis using an organotypic tumor microenvironment (TME) model. SKOV3ip1-GFP adhesion/invasion on 3D omental model, fluorescence. Potency, µM (highest dose often 45.8 µM), hits mostly inhibitors. 46,000 compounds, 0.1% hits; also: nearly all actives have a fitted effect of over 65% in size
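Primary human omental fibroblast/mesothelial 3D culture pre-formed 48 h. SKOV3ip1-GFP cells added with compounds (0.36-46 umol/L), incubated 2 h RT/16 h 37 C, fixed; GFP cells quantified at 488/509 nm.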
PMP22 txn prim = Cell-based coincidence reporter assay to measure PMP22 gene transcription in S16 Pmp22-F2sN cells - Primary screen | AID 1508649, 2021 | S16 Pmp22-F2sN Schwann cells (luciferase reporters placed in the Pmp22 gene), FLuc/NLuc coincidence luminescence, 24 h | Potency, µM (highest dose often 57.5 µM), actives largely listed as inhibitors | 43,000 compounds, 2% hits; active = clear falling dose curves in both reporters; inconclusive = both reporters move, but less clearly or upward; inactive = either reporter flat; the % is the NLuc reporter signal
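Transcriptional readout in edited S16(c9) cells: two luciferases reported from the Pmp22 locus, measured in turn after 24 h compound incubation.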
mTORC1 inh = Acumen qHTS Assay for Inhibitors of the mTORC1 Signaling Pathway in MEF (Tsc2-/-, p53-/-) Cells: Sytravon. AID 493208, 2011. Tsc2-/- p53-/- MEF, phospho-rpS6 immunofluorescence/PI, 24 h. 44,000 compounds, 0.78% hits. Potency, µM (titrated, usually from 38.3 µM), hits mostly inhibitors; also: nearly all actives have a fitted effect of over 50% in size
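Readout is phospho-S6 Alexa 488 signal normalized to PI per well, reported as % active cells with thresholds set from rapamycin (7.5 nM) and DMSO controls. Cells: Tsc2-/-, p53-/- MEFs, 24 hrs compound at 37 C; PI cell number serves as viability.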
p53null 32C kill = qHTS Screen for Compounds that Selectively Target Cancer Cells with p53 Mutations: Cytotoxicity of p53 Null Cells at the Permissive Temperature. H1299-neo p53 null cells, ATP luminescence, 24 h, 32C. Potency, µM (top dose mostly 46.1 µM), most hits filed as cytotoxic. 55,000 compounds, 0.62% hits. AID 903, 2007; also: nearly all actives have a fitted effect of over 55% in size
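Overnight 37C seeding (600 cells/well) of H1299-neo preceded a 24 hr, 32C exposure to compounds up to 46 uM. ATP levels, read by luminescence after 20 min at RT, indicated surviving cells.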
p53null 39C tox = qHTS Screen for Compounds that Selectively Target Cancer Cells with p53 Mutations: Cytotoxicity of p53 Null Cells at the Nonpermissive Temperature; H1299 p53-null (neo) cells, 39C, ATPlite viability, 24 h; Potency, µM (highest dose often 46.1 µM), most hits filed as cytotoxic; 55,000 compounds, 0.97% hits; also: nearly all actives have a fitted effect of over 50% in size
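Cells seeded at 600/well, 37C overnight. Compound added (up to 46 uM), plates shifted to 39C for 24 hr. ATPlite added, luminescence read after 20 min at room temperature.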
Large screens that a line does not name were inactive. Unless noted, calls follow the shape of the dose curve; as a rule, active = well fitted curve in the direction sought with a large enough effect; inconclusive = small, poorly fitted or top-dose-only effect, or another doubt; inactive = no such curve, though single readings can be large; an effect the other way counts as inactive or inconclusive.

Cc1ccc(NC(=O)NCC2CCN(Cc3cccc(Cl)c3)CC2)cc1Cl	S16 F2sN tox inconclusive, PMP22 txn prim inconclusive, mTORC1 inh 10.4µM, p53null 39C tox inconclusive
CCc1ccc(C(=O)NC(=S)Nc2ccc3c(c2)OCCO3)cc1	none (no result: S16 F2sN tox, OvCa metastasis, PMP22 txn prim, mTORC1 inh, p53null 39C tox)
CN1CCc2c(sc3c2C(=O)NC(c2ccc(C(C)(C)C)cc2)N3)C1 (stereo not given)	S16 F2sN tox 14.1µM, PMP22 txn prim inconclusive
COc1cc(-c2oc3ccc(C)cc3c(=O)c2O)cc(OC)c1OC	mTORC1 inh inconclusive, p53null 32C kill inconclusive, p53null 39C tox inconclusive
CCOC(=O)c1sc2ccccc2c1S(=O)(=O)N1CCN(c2cccc(C)c2)C(C)C1 (stereo not given)	none
CCc1c(C)sc2c1CCN(Cc1ccc(F)cc1)C2c1ccccc1 (stereo not given)	S16 F2sN tox 8.91µM, PMP22 txn prim inconclusive, p53null 39C tox inconclusive
CC1CCCCN1c1nnc(NC(=O)Nc2ccccc2F)s1 (stereo not given)	none
COc1ccc(-c2cn3cccnc3n2)cc1NC(=O)Nc1cc(C)ccc1C	S16 F2sN tox inconclusive, OvCa metastasis inconclusive, PMP22 txn prim inconclusive, p53null 32C kill inconclusive, p53null 39C tox 15.8µM
CCc1c(C)sc2c1CCN(Cc1cccc(F)c1)C2c1ccccc1 (stereo not given)	S16 F2sN tox 10µM, PMP22 txn prim inconclusive, p53null 39C tox inconclusive
COCc1nn2cc(-c3ccc(C)cc3)nc2s1	PMP22 txn prim inconclusive, p53null 32C kill 10µM, p53null 39C tox 10µM
CCc1nc2nc(C)c(NS(=O)(=O)c3ccc(C(C)(C)C)cc3)c(=O)n2[nH]1	none
C[C@@]1(C(=O)Nc2ccc(F)nc2)CCCN1c1nc(Nc2cc(C3CC3)[nH]n2)c2cccn2n1	none (no result: S16 F2sN tox, PMP22 txn prim, mTORC1 inh, p53null 32C kill, p53null 39C tox)
Cc1cc(SCc2sc(-c3ccc(C(F)(F)F)cc3)nc2C)ccc1OCC(=O)O	none (no result: S16 F2sN tox, PMP22 txn prim, mTORC1 inh, p53null 32C kill, p53null 39C tox)
CCOC(=O)c1cccc(NS(=O)(=O)c2cc(-c3cnc(C4CC4)o3)ccc2C)c1	S16 F2sN tox 20µM
Cc1ccc(CN2c3ccccc3-c3nc(SCC(=O)Nc4c(C)cc(C)cc4C)ncc3S2(=O)=O)cc1	S16 F2sN tox 28.2µM, PMP22 txn prim inconclusive
COc1ccc(C)cc1Nc1nc(N)c2cc(OC)c(OC)cc2n1	S16 F2sN tox inconclusive, OvCa metastasis inconclusive, PMP22 txn prim inconclusive, mTORC1 inh inconclusive, p53null 32C kill inconclusive, p53null 39C tox 10µM
Cc1ccc(C)c(N2CCN(CCCNC(=O)C3COc4ccccc4C3)CC2)c1 (stereo not given)	S16 F2sN tox inconclusive, PMP22 txn prim inconclusive, mTORC1 inh 11.7µM
COc1ccc(C(=O)NC(c2ccccc2Cl)c2cc(Cl)c3cccnc3c2O)cc1 (stereo not given)	S16 F2sN tox 3.16µM, PMP22 txn prim inconclusive, mTORC1 inh inconclusive, p53null 32C kill inconclusive
Cc1cccc(-n2ccnc2SCC(=O)Nc2nc3ccccc3s2)c1	none
COc1cc2nc(SCC(=O)Nc3ccc(F)cc3)n3nc(CCn4c(C)nc5ccccc54)nc3c2cc1OC	p53null 39C tox 20µM
O=C(Nc1ccccc1)Nc1nnc(SCC(=O)N2CCCCC2)s1	none
COc1cc(C(=O)NC(c2ccccc2Cl)c2cc(Cl)c3cccnc3c2O)cc(OC)c1OC (stereo not given)	S16 F2sN tox inconclusive, PMP22 txn prim 4.39µM, p53null 32C kill inconclusive
CCOC(=O)c1c(S(=O)(=O)N2CCC(C(=O)Nc3ccc(C)cc3C)CC2)c(C)n(C)c1C	none
